Experimental data: ChEMBL document CHEMBL3988442, “University of Dundee, Small-Polar-MMV Screening Library” (2021)
Several values for one entry are separate records, joined by “and”; a condition that tells them apart may be missing. Equal entries are not always repeated. Hit rate of the full screen: of about 38,000 compounds, about 1,200 (3.2%) showed an effect of 50% or more. The median lay at about -58%. The list comes from a sample in which strong results are over-represented; it also holds similar structures and randomly drawn compounds.

System: Plasmodium falciparum
Assay: Calibr Malaria Delayed Death Assay SOP
Format: functional, organism-based
Design: scale not given: in the data most compounds retested in dose-response had high values
Details: concentration 4.99e-06 (unit not given; other assays of the set use mol/L)

Q: For `CCN1CCCCC1C(=O)N1CCC(OCCOC)CC1` (stereo not drawn), which “Percent Effect” value is on record?
A: The value was -112.4%.

Q: For `Cc1cc(S(=O)(=O)N2CCC(S(C)(=O)=O)C2)ccc1F` (stereo not drawn), which “Percent Effect” value is on record?
A: Its value is -26.98%.

Q: `Cc1cc(-c2cccc3c2CCNC3)cnc1-n1cnnc1` was tested. Which “Percent Effect” value did it give?
A: The value was -23.79%.

Q: Which “Percent Effect” value does the source give for `CC(C)Cn1c(=O)n(CCn2cc(Cl)cn2)c2cc(C(=O)O)cnc21` here?
A: Its value is -13.68%.

Q: `Cc1cc(C)n(C2CN(CC(=O)N(C)Cc3ccsc3)C2)n1` was tested. Which “Percent Effect” value did it give?
A: Its value is 24.51%.

Q: How did the “Percent Effect” value turn out when `Cc1ccc(C(CNCC2CC2)N2CCOCC2)s1` (stereo not drawn) was run?
A: Its value is 23.83%.

Q: `CCOc1ccc2[nH]c(=O)c(CN3CCCCC3C)cc2c1` (stereo not drawn) was tested. Which “Percent Effect” value did it give?
A: Its value is -50.88%.

Q: With `CCn1nnc2c1C(COCCN(C)C)CN(Cc1ccc(C)s1)C2.O=C(O)C(F)(F)F.O=C(O)C(F)(F)F` (stereo not drawn) as the compound, how does the “Percent Effect” value read?
A: Its value is 60.03%.

Q: Which “Percent Effect” value does the source give for `O=C(O)CCC(=O)N1CCC(c2noc3cc(F)ccc23)CC1` here?
A: The value was -92.3%.

Q: `Cc1nc(-c2nnc[nH]2)sc1C(=O)N1CCCC1c1cccs1` (stereo not drawn) was tested. Which “Percent Effect” value did it give?
A: Its value is -86.12%.

Q: `O=S(=O)(NCC1CCN(CCN2CCOCC2)C1)c1ccccc1F` (stereo not drawn) was tested. Which “Percent Effect” value did it give?
A: The value was -18.99%.

Q: How did the “Percent Effect” value turn out when `CCS(=O)(=O)N1CCC(Oc2ccc(C#N)cc2)CC1` was run?
A: Its value is -74.03%.

Q: Which “Percent Effect” value does the source give for `CC[C@H]1CN2CC[C@H]1C[C@@H]2CNC(=O)Nc1ccccc1` here?
A: Its value is -66.09%.

Q: With `O=C(O)C(F)(F)F.O=C(O)C(F)(F)F.O=C(O)C(F)(F)F.c1ccc(CN2CCC3(CC2)CCN(Cc2cccs2)C3)nc1` as the compound, how does the “Percent Effect” value read?
A: Its value is 53.66%.

Q: `CCN1CCCC(C)(C(=O)NCc2nccn2Cc2ccccc2)C1` (stereo not drawn) was tested. Which “Percent Effect” value did it give?
A: Its value is 29.31%.

Q: With `O=C(NCCc1nccs1)C(c1ccccc1)n1cnnn1` (stereo not drawn) as the compound, how does the “Percent Effect” value read?
A: Its value is -126.4%.

Q: `CCc1nc(CN2CCCN(C(=O)CCOC(C)C)CC2)cs1` was tested. Which “Percent Effect” value did it give?
A: Its value is -60.5%.

Q: How did the “Percent Effect” value turn out when `CN(C)CCC(Nc1nc(N)nc2c1CCNCC2)c1ccccc1` (stereo not drawn) was run?
A: Its value is -67.64%.

Q: Which “Percent Effect” value does the source give for `O=C(NC1CCN(CC2CC2)C1)c1ccc(C(=O)c2cc[nH]c2)cc1` (stereo not drawn) here?
A: Its value is -13.77%.

Q: `CCN1CCC2(C=C(C(=O)N(C)C)c3ccccc32)CC1.O=C(O)C(F)(F)F` was tested. Which “Percent Effect” value did it give?
A: The value was -5.162%.

Q: Which “Percent Effect” value does the source give for `CCn1ccc(-c2cc(C(=O)O)n3ncc(Cl)c3n2)n1` here?
A: Its value is -63.4%.

Q: How did the “Percent Effect” value turn out when `CCC(=O)N1CCC2(CC1)CC(CC(=O)NC1CC1)c1ccccc1O2` (stereo not drawn) was run?
A: The value was -119.5%.

Q: How did the “Percent Effect” value turn out when `CCc1nc(CN2CCCN(C(=O)c3ccco3)CC2)cs1` was run?
A: The value was -4.304%.

Q: With `C[C@@H]1CN(Cc2c[nH]c(CC3CCCC3)n2)CC[C@]1(C)O` as the compound, how does the “Percent Effect” value read?
A: The value was -135.8%.

Q: For `O=C(NCCSc1ccccc1F)NCc1cccnc1`, which “Percent Effect” value is on record?
A: Its value is -28.43%.

Q: How did the “Percent Effect” value turn out when `Cc1ccnc(NC(=O)CCNC(=O)c2ccccc2Cl)c1` was run?
A: Its value is -154.4%.

Q: How did the “Percent Effect” value turn out when `COCC(=O)N1C[C@@H](OCc2cccnc2)[C@H]2OCCC[C@@H]21.O=C(O)C(F)(F)F` was run?
A: The value was 7.671%.

Q: With `c1ccc(CCCn2ccnc2-c2cn(C3CCNCC3)nn2)nc1` as the compound, how does the “Percent Effect” value (4.99 µM) read?
A: The value was -23.72% and -17.15%.

Q: For `NC(=O)C1CCC(NC(=O)COc2ccc(Cl)c(Cl)c2)CC1` (stereo not drawn), which “Percent Effect” value is on record?
A: Its value is 13.16%.

Q: `Cc1ccc(CN2CC[C@H]3CO[C@H](CN4CCCC4)[C@H]3C2)o1.O=C(O)C(F)(F)F.O=C(O)C(F)(F)F` was tested. Which “Percent Effect” value did it give?
A: The value was 27.44%.

Q: With `COc1ccc(C(=O)N(CCO)Cc2ccccc2)c(OC)n1` as the compound, how does the “Percent Effect” value read?
A: Its value is -39.82%.

Q: How did the “Percent Effect” value turn out when `CN1CCC2(CC1)CN(Cc1ccc(C3CCCCO3)o1)CCCN2C` (stereo not drawn) was run?
A: Its value is 80.31%.

Q: For `CC(C)=CCN1CCN(Cc2cccc(C)n2)CC1CCO` (stereo not drawn), which “Percent Effect” value is on record?
A: The value was -53.69%.

Q: For `Cc1nccc(-c2cccc(NCC(=O)NCC(=O)N3CCCC3)c2)n1`, which “Percent Effect” value is on record?
A: The value was -89.65%.

Q: Which “Percent Effect” value does the source give for `COc1ccc(C(C)NCc2c[nH]nc2C)cc1Br.Cl` (stereo not drawn) here?
A: Its value is 17.2%.

Q: How did the “Percent Effect” value turn out when `Cc1csc(C2CCCCN2C(=O)c2cc(C(C)C)[nH]n2)n1` (stereo not drawn) was run?
A: Its value is 75.22%.

Q: How did the “Percent Effect” value turn out when `CC(O)CNc1nc(-c2cccnc2)nc2c1CCC2` (stereo not drawn) was run?
A: Its value is -47.48%.

Q: Which “Percent Effect” value does the source give for `CN1CCN(c2ccccc2CNC(=O)CSC(F)(F)F)CC1` here?
A: Its value is 67.15%.

Q: Which “Percent Effect” value does the source give for `CCn1nccc1CNC(=O)C1CCCCC1` here?
A: Its value is -119.3%.

Q: For `COCCN1C(=O)CC(c2cccnc2)C12CCN(C(=O)C1CC1)CC2.O=C(O)C(F)(F)F` (stereo not drawn), which “Percent Effect” value is on record?
A: Its value is -113.7%.

Q: How did the “Percent Effect” value turn out when `Cc1ccc(OCCNC(=O)C2CCOCC2)c(C)c1` was run?
A: Its value is -53.04%.

Q: Which “Percent Effect” value does the source give for `O=C(COCCc1ccccc1)N1CCCC(n2cncn2)C1` (stereo not drawn) here?
A: The value was -37.64%.

Q: With `O=C(NCc1cccs1)[C@H]1CC[C@@H]2[C@@H](CCN2Cc2ccoc2)O1.O=C(O)C(F)(F)F` as the compound, how does the “Percent Effect” value read?
A: Its value is 4.133%.

Q: How did the “Percent Effect” value turn out when `Cc1ccc(S(=O)(=O)Nc2ccc(C)c(C(=O)O)c2)s1` was run?
A: The value was -129.6%.

Q: For `O=C(NC1CC1)c1cc2c(s1)CCN2C(=O)C1CC1`, which “Percent Effect” value is on record?
A: The value was -64.25%.

Q: With `CSc1ncnc(NCc2ccccc2F)c1C#N` as the compound, how does the “Percent Effect” value read?
A: The value was -23.93%.

Q: `COc1cccc(S(=O)(=O)NC(=O)CC2CCCO2)c1` (stereo not drawn) was tested. Which “Percent Effect” value did it give?
A: The value was -80.63%.

Q: For `Cc1nc(-c2cccc(C(=O)O)c2)cc(C2CCCN(C(C)C)C2)n1` (stereo not drawn), which “Percent Effect” value is on record?
A: Its value is -116.2%.

Q: `Cn1cnc2c(N3CCCC3)nc(C3CCN(CC4CC4)CC3)cc21.O=C(O)C(F)(F)F.O=C(O)C(F)(F)F` was tested. Which “Percent Effect” value did it give?
A: Its value is 68.79%.

Q: For `Cc1ccc(CN2C[C@H](OCC3CCN(C)CC3)[C@H]3COC[C@H]32)o1`, which “Percent Effect” value is on record?
A: Its value is 12.64%.

Q: With `COc1ccc(CNCC2CCN(CCO)CC2)cc1F` as the compound, how does the “Percent Effect” value read?
A: The value was 57.05%.

Q: How did the “Percent Effect” value turn out when `N#CC1CCCN(c2nc(-c3ccccc3)nc3c2CCNCC3)C1` (stereo not drawn) was run?
A: Its value is 79.11%.

Q: For `Cc1cccnc1CNCC1(O)CCCN(CC(C)(C)C)C1=O` (stereo not drawn), which “Percent Effect” value is on record?
A: The value was -8.334%.

Q: How did the “Percent Effect” value turn out when `O=C(NCCc1ccncc1)c1cccnc1OCC(F)(F)F` was run?
A: Its value is -160.3%.

Q: How did the “Percent Effect” value turn out when `CN1CCCC1CCn1ccnc1-c1nc(-c2ccccc2)no1` (stereo not drawn) was run?
A: Its value is 57.38%.

Q: With `Cc1nnc(NC(=O)NCc2ccc(OC3CCCC3)nc2)s1` as the compound, how does the “Percent Effect” value read?
A: Its value is 2.114%.

Q: Which “Percent Effect” value does the source give for `Cc1ccc(C(=O)N(Cc2cccnc2)C[C@@H]2CCC(=O)N2)s1` here?
A: The value was -86.25%.

Q: How did the “Percent Effect” value turn out when `COCCN1CCN(CC(O)c2ccc(C(F)(F)F)cc2)CC1` (stereo not drawn) was run?
A: Its value is 6.899%.

Q: For `CN1CCN(C[C@H]2CC[C@@H](Cc3ccc(CN4CCCC4)cc3)O2)CC1`, which “Percent Effect” value is on record?
A: Its value is 35.77%.

Q: `Cc1ccc(C(C)(O)CNC(=O)CCn2ccnc2C(C)C)o1` (stereo not drawn) was tested. Which “Percent Effect” value did it give?
A: The value was -68.59%.

Q: With `CCc1ccc(S(=O)(=O)N2Cc3c(CN(C)C)nn(C)c3C2)cc1.O=C(O)C(F)(F)F` as the compound, how does the “Percent Effect” value read?
A: Its value is 62.16%.

Q: With `OC(CNC1CCOCC1)c1ccc(Cl)c(F)c1` (stereo not drawn) as the compound, how does the “Percent Effect” value read?
A: The value was 49.48%.

Q: Which “Percent Effect” value does the source give for `CCn1nc(C)c2nc(C)nc(NC3CCCC3)c21` here?
A: The value was -48.65%.
